The OligoGym collection

These sequences were tested against CD86 (assay: pooled miR-30 sensor sort-seq; sequence = guide strand). Details: shRNA.
Also: reference of the scale not given here.

Row | Sequence | sensor-assay potency score (higher = more potent)
1 | TATACTTGGAATGAACACTGTC | 1.09
2 | TAACCGTGTATAGATGAGCAGG | -0.921
3 | TAACTGTTGGAAGTACAGCTGT | -0.0777
4 | TTCTGTGACATTATCTTGAGAT | 0.246
5 | TTTATGTACACATTTTCTGTTA | -0.664
6 | TACTATTTCAGGTTGACTGAAG | -0.445
7 | AAGATGGTCATATTGCTCGTAA | -0.638
8 | AACACTGTCAAATTTCTCTTTG | -0.375
9 | TTGTGAAGTCTCAGGGTCCAAC | -1.21
10 | TCATATTGCTCGTAACATCAGG | -0.912
11 | TAGAATTAGACAGAAAACCATC | -0.951
12 | TGATACATTGATACAAGCCCTT | -0.31

What follows are sequences tested against CD8B in the same assay as above. Details: shRNA.

Row | Sequence | sensor-assay potency score (higher = more potent)
13 | TTCTCCAGTGGATGTAATCTTA | -0.513
14 | AAGGAAATCAACCACACTCAGC | -1.28
15 | TACTGAGGGAGATTTTAGCCTC | -0.613
16 | TATGTATGCAGGGGTCTGCTGG | -1.19
17 | TTTTTCCACATCGTGCTCGTTA | -0.473
18 | AACACAGCTATCTTCTCCTGTT | -0.341
19 | TTTAGCCTCGCAGGACAGCATC | -1.65
20 | TTGGTTTGCACCTTTATGTATG | -1.15
21 | TGTACAACTAAGACATTTGTAT | 0.113
22 | AAACACAGCTATCTTCTCCTGT | 0.733
23 | TATTTGTACAACTAAGACATTT | -1.4
24 | TTATTTGTACAACTAAGACATT | -1.21
25 | TTGCATCCCGAAACACAGCTAT | -0.634
26 | TAATCTTAGTTGTTTCATGAAA | -1.22
27 | TAACCGGCACACTCTCTTCTTG | -0.762
28 | TTGAGGGTGGACTTCTTGGTGG | -0.918
29 | TATCTTCTCCTGTTCCACCTCT | 0.0744
30 | TACATTTGGTTCCACAAGGGGG | -0.791
31 | TATTGCTGTAGTATCCATGCAG | 0.681
